Laboratory results published in PubChem BioAssay.
Activity calls are given as the source filed them. Unless noted, how the calls were made is not given here.

Columns and labels:
[1] = system: XIP peptide (Xip251-270) binding; assay: small-molecule binders of XIP peptide, primary screen, biochemical, small-molecule microarray, fluorescence 635/667 nm, 0.1 µg/mL protein (AID 1182); conditions: fluorescent protein binding, 635 nm, higher = more signal, called active from +8 up or from −8 down
[2] = system: XIP peptide (Xip251-270); assay: small-molecule binders of XIP peptide, primary screen, biochemical, small-molecule microarray, fluorescence 635/667 nm, 0.5 µg/mL protein (AID 1183); conditions: small-molecule microarray binding, fluorescence 635 nm; higher = more signal
[3] = Plasmodium falciparum growth inhibition, primary screen, strain 3D7, DAPI fluorescence, 100 nL (AID 1184);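 further: parasites grown inside human red blood cells in medium with human serum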; conditions: P. falciparum 3D7 growth, 3 d, higher = more signal
[4] = target: Homeobox protein Hox-A13 (Mus musculus) (UniProt Q62424); assay: inhibitors of HoxA13-DNA binding, primary screen, biochemical, fluorescence polarization, labeled oligonucleotide (AID 1185); conditions: 15 min, higher = more signal, called active from +8 up or from −8 down
Homeobox protein Hox-A13 (Mus musculus), sequence (Q62424 whole entry, looked up): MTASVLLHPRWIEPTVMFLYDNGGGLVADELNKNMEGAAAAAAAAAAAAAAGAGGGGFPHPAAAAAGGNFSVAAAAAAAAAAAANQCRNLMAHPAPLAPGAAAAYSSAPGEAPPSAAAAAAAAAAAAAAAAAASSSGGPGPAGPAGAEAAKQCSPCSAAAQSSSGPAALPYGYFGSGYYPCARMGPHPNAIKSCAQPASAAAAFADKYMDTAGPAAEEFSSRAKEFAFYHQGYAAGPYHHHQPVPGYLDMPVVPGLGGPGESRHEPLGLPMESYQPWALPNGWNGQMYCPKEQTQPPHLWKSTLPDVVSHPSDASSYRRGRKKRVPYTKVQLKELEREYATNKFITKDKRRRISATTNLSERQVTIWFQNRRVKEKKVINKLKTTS

[5] = inhibitors of hydroxyurea-induced Chk1 phosphorylation, primary screen, imaging, HeLa, phospho-Chk1 antibody, percent positive cells (AID 1186); conditions: hydroxyurea-induced phospho-Chk1 immunofluorescence imaging, higher = more signal
[6] = inhibitors of hydroxyurea-induced Chk1 phosphorylation, primary screen, imaging, HeLa, phospho-Chk1 nuclear intensity (AID 1187); conditions: hydroxyurea-induced phospho-Chk1 immunofluorescence imaging, higher = more signal

Structure (SMILES): CN1C(=O)C2C=CC(C(O)COCc3ccccc3)N(N(c3ccccc3)c3ccccc3)C2C1=O (stereo not given)
- composite z-score [1]: 0.441 (inactive)
- composite z-score [2]: 0.74
- z-score [3]: -0.144
- z-score [4]: -0.885 (inactive)
- z-score [5]: -0.0138 (inactive)
- z-score [6]: -0.35 (inactive)

Structure (SMILES): CCOC(=O)C[C@H]1[C@H](OC(=O)c2ccc(C(=O)c3ccccc3)cc2)[C@@H](NC(=O)Cc2ccc(OC)cc2)c2cc(OCCCO)ccc2N1C(=O)c1ccccc1
- composite z-score [1]: 0.922 (inactive)
- composite z-score [2]: -0.281
- z-score [3]: -0.133
- z-score [4]: -1.88 (inactive)
- z-score [5]: 0.72 (inactive)
- z-score [6]: 0.343 (inactive)

Structure (SMILES): O=C1O[C@H](c2ccccc2)[C@H](c2ccccc2)N2[C@H]1[C@@H](C(=O)NC[C@H](O)c1ccccc1)[C@]1(C(=O)Nc3ccc(C#CCCO)cc31)[C@H]2c1ccc(OCCO)cc1
- composite z-score [1]: 1.14 (inactive)
- composite z-score [2]: 0.829
- z-score [3]: -0.685
- z-score [4]: -3.46 (inactive)
- z-score [5]: -0.434 (inactive)
- z-score [6]: -0.821 (inactive)

Structure (SMILES): O=C1OCC=C[C@H]2OC34C=CCN(Cc5ccccc5)C(=O)[C@H]3N(CCCCCCO)C(=O)[C@@H]4[C@@H]12 (stereo not given in full)
- composite z-score [1]: 1.49 (inactive)
- composite z-score [2]: 0.295
- z-score [3]: -1.16
- z-score [4]: -4.53 (inactive)
- z-score [5]: -0.584 (inactive)
- z-score [6]: -0.232 (inactive)

Structure (SMILES): CC=CC(O)C1C=CC2C(=O)N(c3ccccc3)C(=O)C2N1Nc1ccccc1F (stereo not given)
- composite z-score [1]: 0.147 (inactive)
- composite z-score [2]: 0.744
- z-score [3]: -0.48
- z-score [4]: -3.7 (inactive)
- z-score [5]: 0.0921 (inactive)
- z-score [6]: -0.305 (inactive)

Structure (SMILES): C=CC[C@@]1(C(=O)N2CCOCC2)N=C(c2ccc(OCCCO)cc2)O[C@@H]1c1ccccc1CN=[N+]=[N-]
- composite z-score [1]: 0.74 (inactive)
- composite z-score [2]: 0.758
- z-score [3]: -2.26
- z-score [4]: -5.78 (inactive)
- z-score [5]: 0.0151 (inactive)
- z-score [6]: 0.349 (inactive)

Structure (SMILES): NC(=O)N1C(=O)C2C(C1=O)C1C=C(CCCO)C2C(c2cccs2)N1Cc1cccc(OC(F)(F)F)c1 (stereo not given)
- composite z-score [1]: 1.07 (inactive)
- composite z-score [2]: 0.577
- z-score [3]: 0.379
- z-score [4]: -6.01 (inactive)
- z-score [5]: -0.356 (inactive)
- z-score [6]: -0.334 (inactive)

Structure (SMILES): C=C(C)C1CCC(C(O)C2C=CC3C(=O)N(C)C(=O)C3N2N2CCCCC2)CC1 (stereo not given)
- composite z-score [1]: 0.763 (inactive)
- composite z-score [2]: 0.622
- z-score [3]: -0.122
- z-score [4]: -5.66 (inactive)
- z-score [5]: 0.692 (inactive)
- z-score [6]: 0.133 (inactive)

Structure (SMILES): O=C1OCC=C[C@H]2OC34C=CCN(c5ccc(Cl)cc5)C(=O)[C@H]3N(CCO)C(=O)[C@@H]4[C@@H]12 (stereo not given in full)
- composite z-score [1]: -0.0292 (inactive)
- composite z-score [2]: -0.457
- z-score [3]: 1.05
- z-score [4]: -2.74 (inactive)
- z-score [5]: -0.435 (inactive)
- z-score [6]: -0.457 (inactive)

Structure (SMILES): C=CCNC(=O)[C@H]1[C@@H]2C(=O)O[C@@H](c3ccccc3)[C@@H](c3ccccc3)N2[C@@H](c2ccc(O)cc2)[C@]12C(=O)Nc1ccc(C#CC3(O)CCCCCC3)cc12
- composite z-score [1]: 0.692 (inactive)
- composite z-score [2]: 0.466
- z-score [3]: -0.372
- z-score [4]: -3.96 (inactive)
- z-score [5]: -0.165 (inactive)
- z-score [6]: -0.244 (inactive)

Structure (SMILES): CN1C(=O)C2C=CC(C(O)c3ccc(F)cc3)N(Nc3ccccc3)C2C1=O (stereo not given)
- composite z-score [1]: 0.477 (inactive)
- composite z-score [2]: 0.466
- z-score [3]: -0.102
- z-score [4]: -2.9 (inactive)
- z-score [5]: 0.264 (inactive)
- z-score [6]: -0.232 (inactive)

Structure (SMILES): COC(=O)[C@@]1(Cc2ccc(OC)cc2)[C@H]2c3cc(C(=O)N4CCCC4)n(Cc4cccc5ccccc45)c3C[C@H]2CN1C(=O)c1ccccc1
- composite z-score [1]: 0.0014 (inactive)
- composite z-score [2]: 0.658
- z-score [3]: -1.58
- z-score [4]: -1.44 (inactive)
- z-score [5]: -0.491 (inactive)
- z-score [6]: -0.684 (inactive)

Structure (SMILES): COCCOC(=O)N1C(=O)[C@@]2(c3cc(C#CCC(C(=O)OC)C(=O)OC)ccc31)[C@H](C(=O)N1CCc3cc(OC)c(OC)cc3C1)[C@H]1C(=O)O[C@H](c3ccccc3)[C@H](c3ccccc3)N1[C@@H]2c1ccc(OCCO)cc1
- composite z-score [1]: 0.655 (inactive)
- composite z-score [2]: 0.749
- z-score [3]: -2.1
- z-score [4]: 3.49 (inactive)
- z-score [5]: -0.0997 (inactive)
- z-score [6]: 0.159 (inactive)

Structure (SMILES): COc1cccc(/C=C/C=O)c1
- composite z-score [1]: 0.421 (inactive)
- composite z-score [2]: -0.453
- z-score [3]: 1.1
- z-score [4]: -0.396 (inactive)
- z-score [5]: 0.36 (inactive)
- z-score [6]: 0.769 (inactive)

Structure (SMILES): CCOC(=O)C[C@H]1[C@H](OC(=O)c2ccccc2-c2ccccc2)[C@@H](NC(=O)C2CCCCC2)c2cc(OCCCO)ccc2N1C(=O)Cc1ccc(OC)cc1
- composite z-score [1]: 0.0141 (inactive)
- composite z-score [2]: 0.333
- z-score [3]: 0.273
- z-score [4]: -3.62 (inactive)
- z-score [5]: -0.0021 (inactive)
- z-score [6]: 0.223 (inactive)

Structure (SMILES): CCCCC(O)C1C=CC2C(=O)N(c3ccccc3)C(=O)C2N1Nc1ccc(C(C)C)cc1 (stereo not given)
- composite z-score [1]: -0.0775 (inactive)
- composite z-score [2]: 0.706
- z-score [3]: -0.243
- z-score [4]: -2.48 (inactive)
- z-score [5]: -0.638 (inactive)
- z-score [6]: -1.2 (inactive)

Structure (SMILES): COc1ccccc1CN1C(=O)c2ccccc2[C@@]2(Cc3ccccc3N(CC(F)(F)F)C2=O)[C@@H]1c1ccc(CO)cc1
- composite z-score [1]: 0.182 (inactive)
- composite z-score [2]: 0.555
- z-score [3]: -0.384
- z-score [4]: -0.814 (inactive)
- z-score [5]: 0.149 (inactive)
- z-score [6]: 0.312 (inactive)

Structure (SMILES): C=C(COC)/C(=C/C[C@H](OC(=O)c1ccncc1)c1ccccc1OCCO)c1cnc2ccccc2c1
- composite z-score [1]: 0.683 (inactive)
- composite z-score [2]: 0.612
- z-score [3]: -2.99
- z-score [4]: -5.29 (inactive)
- z-score [5]: -0.446 (inactive)
- z-score [6]: -0.166 (inactive)

Structure (SMILES): CN1C(=O)C2C=CC(C(O)c3cccc(O)c3)N(Nc3ccccc3)C2C1=O (stereo not given)
- composite z-score [1]: -0.252 (inactive)
- composite z-score [2]: -0.0631
- z-score [3]: 0.655
- z-score [4]: -0.751 (inactive)
- z-score [5]: 0.0011 (inactive)
- z-score [6]: 0.118 (inactive)

Structure (SMILES): C[C@@H]1NC(=O)[C@@]23C(=O)N[C@@H](Cc4ccccc4)C2[C@H](C)[C@@]2(C)O[C@H]2C3/C=C/C/C=C\CNC(=O)[C@@H]2CCCN2C1=O (stereo not given in full)
- composite z-score [1]: -0.85 (inactive)
- composite z-score [2]: -0.103
- z-score [3]: 0.934
- z-score [4]: -3.68 (inactive)
- z-score [5]: -0.0354 (inactive)
- z-score [6]: 0.186 (inactive)

Structure (SMILES): COCCOC(=O)N1C(=O)[C@@]2(c3cc(C#CCCO)ccc31)[C@H](c1ccccc1OCCO)N1[C@H](c3ccccc3)[C@H](c3ccccc3)OC(=O)[C@H]1[C@@H]2C(=O)Nc1nc2ccccc2s1
- composite z-score [1]: 1.45 (inactive)
- composite z-score [2]: 0.823
- z-score [3]: -1.45
- z-score [4]: 1.85 (inactive)
- z-score [5]: 0.0686 (inactive)
- z-score [6]: 0.0927 (inactive)

Structure (SMILES): CCCCC=C[C@@H](NC(=O)c1ccc(-c2ccccc2)cc1)c1ccccc1
- composite z-score [1]: -0.464 (inactive)
- composite z-score [2]: -0.102
- z-score [3]: 0.067
- z-score [4]: -3.89 (inactive)
- z-score [5]: -0.85 (inactive)
- z-score [6]: -1.37 (inactive)

Structure (SMILES): C=C(CCCC)/C(=C/C[C@@H](OC(=O)c1ccncc1)c1ccccc1OCCO)c1cnc2ccccc2c1
- composite z-score [1]: 0.0648 (inactive)
- composite z-score [2]: 0.647
- z-score [3]: -3.02
- z-score [4]: -3.49 (inactive)
- z-score [5]: 0.294 (inactive)
- z-score [6]: -0.0646 (inactive)

Structure (SMILES): CO[C@]12C=C(Br)[C@@H](C[C@@H]1c1cccc(C)c1)[C@@]1(CO1)C2=O
- composite z-score [1]: 0.177 (inactive)
- composite z-score [2]: 0.179
- z-score [3]: 0.267
- z-score [4]: -1.7 (inactive)
- z-score [5]: -0.545 (inactive)
- z-score [6]: -0.28 (inactive)

Structure (SMILES): O[C@@H](Cc1ccccc1)[C@@H](/C=C/C1CC1)N(CC#Cc1ccccc1)Cc1cccc(Cl)c1
- composite z-score [1]: -0.16 (inactive)
- composite z-score [2]: -0.646
- z-score [3]: -1.27
- z-score [4]: 0.493 (inactive)
- z-score [5]: 0.0959 (inactive)
- z-score [6]: 0.043 (inactive)
